“And” between values parts separate entries of the source, which are not always exact repeats. Equal entries are not always repeated. Inconclusive results are not listed. The source holds several records for some structures; these can differ, active in one and inactive in another. The source made the active and inactive calls. Calls follow the shape of the dose curve; as a rule, active = well fitted curve in the direction sought with a large enough effect; inconclusive = small, poorly fitted or top-dose-only effect, or another doubt; inactive = no such curve, though single readings can be large; an effect the other way counts as inactive or inconclusive.
Columns and labels:
PA-1 = assay: Primary qHTS to identify gynecologic anti-cancer compounds using libraries of approved drugs and bioactive compounds (AID 1345084); conditions: Gynecologic cancer cell panel viability, ATPlite luminescence, 48 h; series mostly up to 57.5 µM; also: nearly all actives have a fitted effect of over 55% in size
Outline: (§1)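 ATP-based viability (ATPlite), 1,000 cells/well, 16 h pre-incubation, 48 h compound at 37 C, 5% CO2, 15 min RT before read.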

Tov-21-G = assay: as above; conditions: Gynecologic cancer cell panel viability, ATPlite luminescence, 48 h; series mostly up to 57.5 µM
Outline: as §1

Tov112D = assay: as above; conditions: Gynecologic cancer cell panel viability, ATPlite luminescence, 48 h; series mostly up to 57.5 µM
Outline: as §1

[1] = Drug repurposing screens with cells derived from glioblastoma tumor samples (AID 1345199); conditions: GBM patient neurospheres viability, ATP luminescence, 48 h; also: nearly all actives have a fitted effect of over 40% in size
Outline: (§2)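 Primary testing used CD133+ neurospheres from four GBM patients, seven concentrations, 48 h exposure and ATP-based viability; confirmation added three slower-growing patient lines.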

Hek293T = assay: Primary qHTS to identify gynecologic anti-cancer compounds using libraries of approved drugs and bioactive compounds (AID 1345084); conditions: Gynecologic cancer cell panel viability, ATPlite luminescence, 48 h, control line for the selectivity index; series mostly up to 57.5 µM; also: nearly all actives have a fitted effect of over 55% in size
Outline: as §1

JEG-3 = assay: as above; conditions: Gynecologic cancer cell panel viability, ATPlite luminescence, 48 h; series mostly up to 57.5 µM
Outline: as §1

OV90 = assay: as above; conditions: Gynecologic cancer cell panel viability, ATPlite luminescence, 48 h; series mostly up to 57.5 µM
Outline: as §1

SKOV3 = assay: as above; conditions: Gynecologic cancer cell panel viability, ATPlite luminescence, 48 h; series mostly up to 57.5 µM
Outline: as §1

astro = assay: Drug repurposing screens with cells derived from glioblastoma tumor samples (AID 1345199); conditions: viability, ATP luminescence, 48 h; series mostly up to 45.9 µM; also: nearly all actives have a fitted effect of over 40% in size
Outline: as §2

[2] = at 45.9 µM (top of the series), tumour line B
[3] = at 45.9 µM (top of the series), tumour line D
[4] = at 46.1 µM (top of the series), tumour line C
% is scaled to controls: 0 for no effect and ±100 for the full control effect; potency is read from the fitted curve at half-maximal effect.

COC(=O)Nc1nc2ccc(S(=O)c3ccccc3)cc2[nH]1 (configuration not stated)
active: Potency (PA-1) 1.58 µM | Potency (Tov-21-G) 3.98 µM | Potency (Tov112D) 1.58 µM
inactive: activity, negative = cell killing [1, 2] -15.1% | activity, negative = cell killing [1, 3] -1.35% | activity, negative = cell killing [1, 4] -3.75%

CCCc1nc(C)c2c(=O)[nH]c(-c3cc(S(=O)(=O)N4CCN(CC)CC4)ccc3OCC)nn12
active: Potency ([1]; tumour line A) 17.8 µM
inactive: Potency (Hek293T) | Potency (JEG-3) | Potency (OV90) | Potency (SKOV3) | Potency (Tov-21-G) | Potency (Tov112D) | activity, negative = cell killing [1, 2] -13% | activity, negative = cell killing [1, 3] -20.9% | activity, negative = cell killing [1, 4] -8.37% | Potency (astro)

NC(N)=NC(N)=NCCc1ccccc1
active: Potency (SKOV3) 14.1 µM | Potency ([1]; tumour line D) 25.1 µM
inactive: Potency (Hek293T) | Potency (JEG-3) | Potency (Tov-21-G) | Potency (Tov112D) | activity, negative = cell killing ([1]; at 21.2 µM (top of the series), tumour line B) -24.6% | activity, negative = cell killing ([1]; at 21.3 µM (top of the series), tumour line A) -28.1% | activity, negative = cell killing [1, 2] -14.4% | Potency (astro)

O[C@@H](CNC[C@H](O)[C@H]1CCc2cc(F)ccc2O1)[C@@H]1CCc2cc(F)ccc2O1
active: Potency (SKOV3) 22.4 µM
inactive: Potency (Hek293T) | Potency (JEG-3)

C1CCC(C(CC2CCCCN2)C2CCCCC2)CC1 (configuration not stated)
active: Potency (OV90) 25.1 µM | Potency (SKOV3) 7.94 µM | Potency (Tov-21-G) 31.6 µM | Potency (astro) 15.8 µM

COc1c(N2CCNC(C)C2)c(F)cc2c(=O)c(C(=O)O)cn(C3CC3)c12 (configuration not stated)
inactive: Potency (Hek293T) | Potency (JEG-3) | Potency (OV90) | Potency (PA-1) | Potency (Tov-21-G) | Potency (Tov112D) | activity, negative = cell killing [1, 2] -10.7% | activity, negative = cell killing [1, 3] -20.8% | activity, negative = cell killing [1, 4] 14.5%

CN1CCCC(n2nc(Cc3ccc(Cl)cc3)c3ccccc3c2=O)CC1 (configuration not stated)
active: Potency ([1]; tumour line A) 11.2 µM | Potency ([1]; tumour line D) 14.1 µM
inactive: Potency (Hek293T) | Potency (JEG-3) | Potency (SKOV3) | activity, negative = cell killing [1, 4] 4.16%

O=c1cc(O)c(Cl)c[nH]1
inactive: Potency (Hek293T) | Potency (JEG-3) | Potency (OV90) | Potency (SKOV3) | Potency (Tov-21-G) | Potency (Tov112D) | activity, negative = cell killing [1, 2] -16% | activity, negative = cell killing [1, 3] 7.88% | activity, negative = cell killing ([1]; at 46 µM (top of the series), tumour line A) -15.8% | activity, negative = cell killing [1, 4] -29.9% | Potency (astro)

CC(N)C12CC3CC(CC(C3)C1)C2 (configuration not stated)
inactive: Potency (Hek293T) | Potency (JEG-3) | Potency (PA-1) | Potency (SKOV3) | Potency (Tov-21-G) | Potency (Tov112D) | activity, negative = cell killing [1, 2] -2.45% | activity, negative = cell killing [1, 3] -5.43% | activity, negative = cell killing [1, 4] 5.06% | Potency (astro)

Cc1c(-c2ccc(O)cc2)n(Cc2ccc(OCCN3CCCCCC3)cc2)c2ccc(O)cc12
inactive: Potency (Hek293T) | Potency (JEG-3) | Potency (Tov-21-G)

CN(C)c1ccc(C(=C2C=CC(=[N+](C)C)C=C2)c2ccc(N(C)C)cc2)cc1
active: Potency (JEG-3) 14.1 µM | Potency (PA-1) 0.447 µM | Potency (SKOV3) 0.316 µM | Potency (Tov-21-G) 1.78 µM | Potency (Tov112D) 2 µM | Potency (astro) 2.51 µM

CCC(=O)O[C@]1(C(=O)CCl)[C@@H](C)C[C@H]2[C@@H]3CCC4=CC(=O)C=C[C@]4(C)[C@@]3(F)[C@@H](O)C[C@@]21C
inactive: Potency (Hek293T) | Potency (JEG-3) | Potency (OV90) | Potency (PA-1) | Potency (Tov-21-G) | Potency (Tov112D) | activity, negative = cell killing [1, 2] -2.08% | activity, negative = cell killing [1, 3] 0.817% | activity, negative = cell killing [1, 4] 10.1%

N[C@@H](Cc1ccc(O)c(O)c1)C(=O)O
active: Potency ([1]; tumour line A) 12.6 µM
inactive: activity, negative = cell killing [1, 4] 28.9%

CC(C)(C#N)c1cc(Cn2cncn2)cc(C(C)(C)C#N)c1
inactive: Potency (Hek293T) | Potency (JEG-3) | Potency (OV90) | Potency (PA-1) | Potency (SKOV3) | Potency (Tov-21-G) | activity, negative = cell killing [1, 2] -13.4% | activity, negative = cell killing [1, 3] -8.79% | activity, negative = cell killing [1, 4] -3.92% | Potency (astro)

COc1cc2c(Nc3ccc(Br)cc3F)ncnc2cc1OCC1CCN(C)CC1
active: Potency (astro) 14.1 µM
inactive and 28.2 µM (active): Potency (JEG-3)
inactive: Potency (Hek293T) | Potency (OV90) | Potency (PA-1) | Potency (Tov-21-G)
inactive and 12.6 µM (active): Potency (SKOV3)
inactive and 31.6 µM (active): Potency (Tov112D)

CC(=O)[C@H]1CC[C@H]2[C@@H]3CCC4=CC(=O)CC[C@]4(C)[C@H]3CC[C@]12C
inactive: activity, negative = cell killing [1, 2] -26.3% | Potency (astro)
active: Potency ([1]; tumour line D) 12.6 µM

Nc1nc(=S)c2[nH]cnc2[nH]1
active: Potency (JEG-3) 3.16 µM | Potency (OV90) 8.91 µM | Potency (PA-1) 3.55 µM | Potency (Tov-21-G) 3.55 µM | Potency (Tov112D) 1.41 µM
inactive: Potency (astro)
